High-throughput results: PubChem, The Scripps Research Institute Molecular Screening Center
ssDAF12 agonist – S. stercoralis DAF-12 activation, primary screen | 370,000 compounds, 1% hits | HEK293 ssDAF-12/GRIP1 lit1-tk-luc reporter, luminescence; % of 3 µM dafachronic acid response | activation, % at 6.8 µM;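 active means activation above the mean over all tested compounds plus 3 SD, cut at about 0.9% in these data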
hgDAF-12 ag – hgDAF-12 agonism, primary luciferase screen | HEK293 GAL4-hgDAF12 UAS-luciferase reporter, agonist luminescence; normalized to butyrate control | activation, % at 6.8 µM | 370,000 compounds, 1.8% hits;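 active means activation above a cutoff set at the mean of all screened compounds plus 3 SD, cut at about 10% in these data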
DAX1 inh-1 – DAX1 (NR0B1) inhibition, primary screen; inhibition, % at 6.8 µM; 370,000 compounds, 1.1% hits; HEK293T StAR-luciferase reporter, SF-1/DAX-1 repression relief;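 active means inhibition above the mean over all tested compounds plus 3 SD, cut at about 3.6% in these data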;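 further: higher inhibition means more luminescence from relief of DAX-1 repression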
SMARCA2 act – activators of SMARCA2 function; MG213 cells, MMTV-luciferase reporter, dexamethasone, overnight; activation, % at 9.1 µM; 370,000 compounds, 1% hits; AID 652017; in the data active means activation above about 7.8%
DAX1 inh-2 – NR0B1 (DAX1) inhibition; HEK293 Gal4-DAX1 luciferase reporter, luminescence; inhibition, % at 6.75 µM; 340,000 compounds, 0.99% hits; AID 504766;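 active means inhibition above the mean over all tested compounds plus 3 SD, cut at about 4.2% in these data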;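 further: inhibition shows as a rise in luminescence from relieved DAX1 repression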
Target sequence (P51843 207-470 limits assumed): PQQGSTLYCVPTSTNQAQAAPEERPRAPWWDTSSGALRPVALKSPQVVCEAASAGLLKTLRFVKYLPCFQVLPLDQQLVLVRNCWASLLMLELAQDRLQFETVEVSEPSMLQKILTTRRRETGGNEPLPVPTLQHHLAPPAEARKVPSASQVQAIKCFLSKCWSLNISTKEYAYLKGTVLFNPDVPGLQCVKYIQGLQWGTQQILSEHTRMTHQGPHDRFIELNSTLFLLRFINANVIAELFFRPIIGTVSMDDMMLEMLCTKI
hcDAF12 agonist – H. contortus DAF-12 activation, primary screen; activation, % at 6.8 µM; HEK293 hcDAF-12 lit1-tk-luc reporter, luminescence; 0% DMSO, 100% Δ7-dafachronic acid; 370,000 compounds, 1.4% hits;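 active means activation above the mean of all tested compounds plus 3 SD, cut at about 5.5% in these data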
Numbers stand for hits; . = inactive; / = no result shown. The list is not random: actives were taken first. Their share in the collection is about 4.8%.

SMILES	ssDAF12 agonist	hgDAF-12 ag	DAX1 inh-1	SMARCA2 act	DAX1 inh-2	hcDAF12 agonist
O=c1c(Cl)c(N2CCOCC2)cnn1-c1nc2ccccc2[nH]1	.	.	4.2	.	.	.
COc1cc(OC)c2c(-c3cccc(-c4ccc(OC)c(OC)c4)c3)cc(=O)oc2c1	.	.	.	.	.	.
Cc1ccc(N(C(=O)c2csnn2)C(C(=O)NC2CCCC2)c2cccnc2)cc1 (stereo not drawn)	.	.	.	.	.	.
O=C(CCc1ccccc1)NC(=S)Nc1cccc(C(=O)O)c1	.	.	4.0	.	.	.
CC(C)CNC(=O)OCc1cn(Cc2ccccc2C(F)(F)F)nn1	.	.	.	.	/	.
NNc1nc2sc3c(c2c(=O)n1Cc1ccccc1)CCC3	.	.	.	.	.	.
Clc1cccc(OCc2nc(-c3ccncc3)no2)c1	.	.	.	.	.	.
C#CCNC[C@@H]1CSCCS(=O)(=O)N1	0.9	.	.	.	/	.
Cc1ccc(NC(=O)c2cc(-c3ccc(F)cc3)on2)cc1C	.	.	.	.	6.1	.
COc1ccc(C(=O)/C=C/Nc2ccc(C)cn2)cc1OC	.	.	4.0	.	.	.
O=C1NCCN/C1=C\C(=O)c1ccc(Br)cc1	.	10.6	.	.	/	.
Clc1ccc(-n2ncc3c(NCc4cccs4)ncnc32)cc1	.	.	.	.	.	.
O=C(CSc1nnc(-c2cccnc2)n1-c1ccccc1)Nc1cccc2ccccc12	.	.	.	.	/	.
Clc1ccc(Cn2ccc3ccccc32)cn1	.	.	.	.	6.0	.
Cc1ccc(OCCOc2ccc(Cl)cc2Cl)c(Br)n1	.	12.1	/	/	/	.
O=C(N/N=C/c1ccncc1)c1ccc2c(c1)OCO2	.	11	.	.	.	.
O=C(CC1C=CCC1)OCCN1CCN(C2CN(Cc3cn(Cc4ccccc4Cl)nn3)S(=O)(=O)C2)CC1 (stereo not drawn)	.	.	.	.	/	.
O=C(Nc1ccc(F)cc1)c1nc[nH]c1C(=O)O	.	.	.	.	4.3	.
CCC(=O)OCCCN1CCC2(CCCCC2)C1=O	.	.	/	/	/	.
Cc1ccc(Cn2nnc3c2-c2ccccc2S(=O)(=O)N(C2CC2)C3)cc1	.	.	.	.	/	.
O=C(O)CSc1cc(NS(=O)(=O)c2cccc([N+](=O)[O-])c2)c2ccccc2c1O	1.0	.	.	.	.	.
Nc1cc[n+](CC(=O)c2ccccc2)cc1	.	.	.	.	.	.
CC(=O)Nc1cccc(OCC(=O)Nc2sccc2C(N)=O)c1	.	12	.	.	.	.
CCCc1ccc(Oc2cc(Cl)nc(N)n2)cc1	.	.	.	.	.	.
NC(=O)N/N=C/c1sc(N2CCCCC2)nc1-c1cccs1	.	12	.	.	.	.
SMILES	ssDAF12 agonist	hgDAF-12 ag	DAX1 inh-1	SMARCA2 act	DAX1 inh-2	hcDAF12 agonist
COc1cccc(-c2cc(C(=O)NN3CCOCC3)c3ccccc3n2)c1	.	.	.	.	.	.
Cc1cc(C)cc(NC(=O)OC2CC3CC2[C@H]2CCCCN2[C@H]3C)c1 (stereo partly drawn)	.	.	.	.	/	.
CC(=O)Nc1ccc(NC(=O)CSc2nc3ccccc3o2)cc1	.	.	.	.	.	.
Cc1cc2c(SCC(=O)Nc3cccc(O)c3)ncnc2s1	1.4	.	.	.	.	6.4
COC(=O)C1CN(Cc2ccc(OC)cc2)CCS(=O)(=O)N1Cc1cn(Cc2ccc(Cl)cc2)nn1 (stereo not drawn)	.	.	.	.	/	.
CC(=O)Nc1ccc(N=Cc2c(O)c(C(=O)Nc3ccccc3)cc3ccccc23)cc1	2.1	.	.	.	/	.
Nn1c(SCC(=O)Nc2ccc(OCc3ccccc3)cc2)nnc1-c1cc(-c2ccccc2)n[nH]1	.	.	.	.	/	.
Cc1ccccc1Cn1nc(C)c(NC(=O)c2sc3ccccc3c2Cl)c1C	.	.	.	.	.	.
COc1ccc(-c2cc(NC=O)c3ncc(-c4ccc(C(C)=O)cc4)n3c2)cc1OC	.	.	.	7.9	/	.
CCC(=O)Nc1nc2ccc(S(C)(=O)=O)cc2s1	.	.	.	.	.	.
O=C(CNS(=O)(=O)c1cccc(Cl)c1)Nc1ccc(-c2nc3ccccc3s2)cc1	.	11	.	.	.	.
CCOC(=O)C1=C(C(=O)OCC)C2N(Cc3ccc(C#N)cc3)c3ccccc3[C@@]23C[C@@H](C(=O)OC)N(S(=O)(=O)c2ccc(C#N)cc2)C3=N1 (stereo partly drawn)	.	.	.	.	/	.
O=C(NCC1CCCCC1)c1ccc([N+](=O)[O-])cc1	.	.	.	.	10.2	.
O=C(Nc1nc(-c2ccc(Cl)s2)cs1)c1ccco1	.	12	.	.	.	.
COC(=O)[C@@H](NC(=O)N1CCC(C)CC1)C(C)C	.	.	.	.	4.9	.
O=C(Nc1ccccc1C(F)(F)F)OCCN1C(=O)CCC12CCC(c1ccccc1)CC2 (stereo not drawn)	.	.	.	.	/	.
Cc1ccc(CN2CCCCC(NC(=O)Nc3ccccc3F)C2=O)cc1 (stereo not drawn)	.	.	.	.	/	.
CCCOc1cccc(-c2nc3ccccc3c(=O)o2)c1	.	10.7	.	.	.	.
Cc1ccc(SCCC(=O)N2CCC(C(N)=O)CC2)cc1	.	.	.	.	.	.
ClCCn1cnc2c(SCc3ccccc3Cl)ncnc21	.	.	.	.	.	.
CCn1c(C)nc2cc(C(=O)OC)ccc21	.	.	.	.	.	.
C[C@H]1[C@H](NC(=O)c2ccc(Cl)cc2)CC[C@@]23CCCN2C(=O)CCC[C@@H]13	.	.	/	/	/	.
O=c1oc2ccccc2cc1NCc1ccccc1O	.	.	.	.	4.2	.
CCOC(=O)CSC1=C(C#N)C(c2ccc(Cl)cc2)CC(=O)N1 (stereo not drawn)	.	.	.	.	.	.
CC(C(=O)Nc1sc2c(c1C#N)CCCCC2)N1C(=O)c2ccccc2C1=O (stereo not drawn)	1.1	.	.	.	.	.
COc1ccc(OC)c(-c2nnc(SCC(=O)N3CCOCC3)o2)c1	.	.	.	.	.	.
CC(=O)c1cc(-c2ccc(S(C)(=O)=O)cc2)c(=O)n2c1CCC2	.	.	.	.	/	.
Cc1cc(C)nc(-n2ncc3c2CCCC3=O)n1	.	.	.	.	5.4	.
